# The full list was thinned out, with hits kept by preference.
# FBPA Giardia inh = Giardia lamblia aldolase inhibition. Potency, µM (series often up to 59.6 µM), for inactives: top-dose activity, negative = inhibition, hits mostly inhibitors. AID 2451. A8B2U2. actives 0.71% (n = 290,000). purified Giardia FBPA; also: potency is read from the fitted curve at half-maximal effect; % is scaled to controls: 0 for no effect and ±100 for the full control effect; nearly all actives have a fitted effect of over 55% in size
# Target sequence (A8B2U2 whole entry, looked up): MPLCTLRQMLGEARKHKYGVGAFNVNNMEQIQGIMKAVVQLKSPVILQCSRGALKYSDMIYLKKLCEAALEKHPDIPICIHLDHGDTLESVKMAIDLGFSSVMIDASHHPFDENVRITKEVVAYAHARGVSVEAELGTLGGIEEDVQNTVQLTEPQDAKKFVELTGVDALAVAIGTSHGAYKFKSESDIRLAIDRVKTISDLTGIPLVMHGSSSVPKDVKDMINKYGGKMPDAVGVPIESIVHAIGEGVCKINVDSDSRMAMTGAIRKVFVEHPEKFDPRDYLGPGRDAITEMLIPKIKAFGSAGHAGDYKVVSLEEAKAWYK
#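 Giardia FBPA (40 nM reagent) was preincubated 10 min at RT with compound (up to 57.5 uM final), then substrate plus GAPDH/TPI/NAD/arsenate coupling system with diaphorase/resazurin was added; resorufin fluorescence (525/598 nm) was read after 20 min.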
# LmPK inhibitor = blocks Leishmania mexicana pyruvate kinase activity; Potency, µM (doses to about 57.5 µM), for inactives: at the highest dose activity change, negative = inhibition, usual class: inhibitors; purified LmPK, Kinase-Glo ATP luminescence, 1 h; actives 0.37% (n = 290,000); AID 1721; Q27686; also: potency is read from the fitted curve at half-maximal effect; % is scaled to controls: 0 for no effect and ±100 for the full control effect
#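 Kinase-Glo luminescence read after 1 h RT reaction of 0.1 nM LmPK with 0.5 mM PEP and 0.1 mM ADP. Activity scaled between uninhibited and enzyme-free controls.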
# Sm TGR inh = blocks Schistosoma mansoni thioredoxin glutathione reductase | Q962Y6 | Potency, µM (top dose mostly 114 µM), inactives show top-dose activity change, negative = inhibition, usual class: inhibitors | actives 3% (n = 360,000) | purified TGR, DTNB reduction, TNB absorbance 405 nm | AID 485364; also: potency is read from the fitted curve at half-maximal effect; % is scaled to controls: 0 for no effect and ±100 for the full control effect; nearly all actives have a fitted effect of over 60% in size
#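 TGR 20 nM + NADPH 100 uM (dispensed conc.), cpd preinc 15 min RT; start with NADPH (500 uM addition) then DTNB (15 mM addition). Kinetic TNB absorbance, 405 nm filter. Four-parameter Hill fit across titration.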
# Tb PYK inh = T. brucei pyruvate kinase inhibition | Q57TT1 | TbPYK enzyme, Kinase-Glo Plus ATP luminescence, 45 min | Potency, µM (top dose mostly 76.8 µM), for inactives: at the highest dose activity, negative = inhibition, most hits filed as inhibitors | actives 0.12% (n = 410,000) | AID 624173; also: potency is read from the fitted curve at half-maximal effect; % is scaled to controls: 0 for no effect and ±100 for the full control effect; nearly all actives have a fitted effect of over 50% in size
#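 Activity of T. brucei pyruvate kinase was followed by Kinase-Glo Plus luminescence after the enzyme reacted 45 min at room temperature with 130 uM ADP (final) and substrate. Test compounds were added before ADP at multiple concentrations.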
# Cycloheximide cs = affects cycloheximide protein synthesis inhibition readout, counter-screen | AID 2314 | max response, % | cell reporter, cycloheximide protein synthesis inhibition counterscreen | actives 12% (n = 300,000); in the data active = max response mostly above about 13%, no sharp cut-off; inactive = mostly below about 14%; also: read at 38.3 µM for the half of the compounds with a filed dose; 0% is about no effect
# Shiga inhibitor = blocks Shiga toxin action in Vero cells; AID 2315; actives 9.2% (n = 290,000); Vero cells, Shiga toxin protein synthesis inhibition reporter; inhibition, % at 38.7 µM; in the data active = inhibition mostly above about 28%, no sharp cut-off; inactive = mostly below about 43%; also: 0% is about no effect
# Starred values were filed as active, the others as inactive; ? = inconclusive; nt = not tested or not shown; + = active, no number; [ ] = dose if it differs, or a comment. Unless noted, calls follow the shape of the dose curve; as a rule, active = well fitted curve in the direction sought with a large enough effect; inconclusive = small, poorly fitted or top-dose-only effect, or another doubt; inactive = no such curve, though single readings can be large; an effect the other way counts as inactive or inconclusive.
SMILES,FBPA Giardia inh,LmPK inhibitor,Sm TGR inh,Tb PYK inh,Cycloheximide cs,Shiga inhibitor
CCNC(=O)C1(C)CCCN(C(=O)c2cc(C)n(C(C)(C)C)n2)C1 (stereo not drawn),nt,nt,nt,1.6%,nt,nt
CC(Cc1cccs1)NC(=S)Nc1ccc(Cl)c(Cl)c1 (stereo not drawn),-7.1%,1.1%,-4.0%,-3.3%,10.8,+
Cc1cc(Cl)ccc1OCC(=O)Nc1c(C(=O)c2ccccc2)oc2ccccc12,nt,nt,2.5%,2.4%,nt,nt
CC12C=CC(=O)C=C1CCC1C2C(O)CC2(C)C1CCC2(O)C(=O)COC(=O)CCC(=O)O (stereo not drawn),nt,nt,nt,-5.7%,nt,nt
O=C(COCc1cc(-c2cccs2)on1)N1CCN(c2ccc(F)cc2)CC1,nt,nt,1.8%,1.2%,nt,nt
O=C(CC(=O)Nc1ccc(Cl)cc1)N/N=C\c1cccc(F)c1,nt,-3.7%,10.7%,-0.2%,-6.4,-3.0
N#C/C(=N\Nc1cccc([N+](=O)[O-])c1)C(=O)c1ccc(Br)cc1,4.1%,1.0%,-21.4%,5.1%,1.5,9.9
CC(C)N1CCC(=NNC(=O)c2cccs2)CC1,nt,-12.2%,-0.8%,0.3%,45.8*,113.6*
COc1ccc(C(=O)N/N=C(\C)CC(=O)Nc2ccc3c(c2)OCO3)cc1,-10.1%,-6.8%,?,-5.1%,37.0*,55.3*
O=C(Nc1ccc(NC(=O)c2cccs2)cc1)c1ccc(Br)cc1,nt,nt,-6.6%,0.7%,nt,nt
O=C(CC1SCCNC1=O)NCc1ccccc1 (stereo not drawn),nt,nt,nt,6.0%,nt,nt
COc1ccc2nc(SCC(=O)NCc3ccc(OC)c(OC)c3)[nH]c2c1,-9.7%,-16.2%,1.8%,0.9%,-5.0,-15.2
O=C(NC(=S)Nc1ccc(Cc2ccncc2)cc1)c1ccc(F)cc1,-8.6%,7.6%,?,-5.4%,18.0*,27.4
COc1ccc(-c2nc3cnc(OC)nc3n(C3CC3)c2=O)cc1,3.9%,nt,nt,7.0%,nt,nt
Cc1ccc(CNC(=O)c2ccc3c(c2)nc(C)n3-c2cccc(F)c2)cc1,nt,nt,6.0%,1.2%,nt,nt
CC(C)NC(=O)Cn1nnc(-c2ccccc2)c1COc1ccc2ccccc2c1,nt,nt,nt,1.7%,nt,nt
COc1cccc(OCc2cc(C(=O)NCC3CCCCC3)no2)c1,-1.4%,4.4%,0.7%,-1.0%,35.0*,37.6*
Brc1ccc(CSc2nnc(-c3ccco3)o2)cc1,-1.1%,-0.6%,-1.9%,8.5%,63.0*,69.1*
Cc1c(C(=O)N/N=C/c2cccs2)nnn1-c1nonc1N,-8.9%,2.2%,-1.0%,0.2%,6.0,52.3*
CCOCCCNC(=O)C(c1ccc(C)cc1)N(Cc1ccc2c(c1)OCO2)C(=O)c1ccccc1O (stereo not drawn),nt,nt,-18.7%,-5.4%,nt,nt
Cc1cc(N2CCCC2)nc2ccc(NC(=S)NC(C)C)cc12,-23.7%,0.0%,12.6µM*,3.6%,15.5,9.7
CCc1ccc(C(=O)Cn2ncc(Cl)c(Cl)c2=O)cc1,2.6%,1.8%,?,-6.3%,17.5*,24.3
O=C(NNC(=S)NC(=O)c1cccnc1)c1ccc(F)cc1,?,2.9%,-17.0%,-20.0%,27.9*,39.4*
COc1ccc2oc(C(=O)C3CC3)c(N)c2c1,6.2%,-0.9%,0.3%,-4.3%,42.7*,130.7*
Cc1ccc(-n2c(C)cc(/C=C3/SC(=O)N(CC(=O)N4CCOCC4)C3=O)c2C)nc1,-18.5%,-10.8%,-5.5%,-0.7%,5.5,15.1
SMILES,FBPA Giardia inh,LmPK inhibitor,Sm TGR inh,Tb PYK inh,Cycloheximide cs,Shiga inhibitor
CSC(=NC#N)N1CCN(c2ccc(Cl)cc2)CC1,6.3%,1.4%,-15.9%,0.9%,27.8*,47.3*
COc1ccccc1CN1CCCC2(CCNCC2)C1,5.1%,nt,nt,-4.4%,nt,nt
Nc1ccc(Oc2cc(N)cc(Oc3ccccc3)c2)cc1,2.7%,1.3%,-4.1%,-5.1%,43.6*,67.7*
C[C@@]12CCC3c4ccc(OC5C=CC(c6ccccc6)OC5CO)cc4CCC3C1CCC2=O (stereo partly drawn),-3.9%[12.9 µM],nt,nt,nt,nt,nt
COc1ccccc1Nc1ncccc1C(=O)O,-5.7%,-5.7%,0.3%,4.3%,-1.1,17.3
CC(C)n1c(N2CCN(C(=O)Nc3ccc(Cl)cc3)CC2)nc2ccccc21,4.2%,0.2%,-1.8%,1.0%,-1.0,33.8*
Cc1ccc(NC(=O)c2ccc(C)cc2)cc1,nt,nt,2.5%,1.4%,nt,nt
Cc1ccc(NC(=O)NCc2ccccn2)cc1Cl,12.1%,-3.9%,6.3%,-15.8%,24.6*,39.1*
Cc1cc(C)n(C(=O)CNC(=O)c2cccs2)n1,4.9%,-4.6%,-12.2%,-5.1%,-5.3,-8.1
CN(C(=O)c1ccco1)c1nc(-c2ccc(Cl)cc2)cs1,5.4%,0.6%,-20.9%,0.0%,25.3*,22.5
c1ccc(SCc2nc(-c3ccccn3)no2)cc1,-5.3%,-3.0%,3.0%,-5.4%,58.4*,39.5*
CN(C)c1ccc(/C=N/Nc2nncc3ccccc23)cc1,-20.5%,-0.3%,?,-11.9%,28.4*,108.5*
Cc1cccc(NC(=O)COc2ccc(Br)cc2)n1,-0.9%,-12.8%,5.7%,0.8%,62.3*,71.9*
O=C(c1cccs1)N(C(=O)c1cccs1)c1ccc(Br)cn1,5.6%,-24.9%,-24.3%,1.6%,37.0*,57.2
Cc1ccc(N2CC(NC(=O)N3CCN(C(=O)c4ccco4)CC3)CC2=O)cc1 (stereo not drawn),nt,nt,0.1%,-0.5%,nt,nt
COc1ccc(Nc2oc(/C=C/c3ccc(OC)c(OC)c3)nc2C#N)cc1,nt,nt,-13.0%,0.4%,nt,nt
C[n+]1cc[nH]c1SCC(=O)c1ccccc1,-19.8%,-15.1%,-18.7%,-13.7%,37.2*,57.6
CO[C@@H]1/C=C\CC(=O)N[C@@H](C)C(=O)OC[C@@H](OC)[C@H](C)/C=C\CC(=O)OC[C@H]1C,-0.5%[12.9 µM],nt,nt,nt,nt,nt
COc1cccc(NC(=O)CN2C(=O)CSc3ccc(S(=O)(=O)N4CCCC4)cc32)c1,nt,nt,-8.3%,2.3%,nt,nt
CCOc1ccc(NC(=O)c2ccc(NC(=S)NC3CCCCC3)cc2)cc1,1.3%,0.7%,nt,-4.2%,23.7*,35.6
COC(=O)c1ccc(NC(=O)C2CC(=O)N(c3ccc(C)cc3)C2)cc1 (stereo not drawn),-2.6%,1.9%,-8.7%,0.0%,16.7*,21.2
COc1ccc(OC/C(O)=C(\C#N)c2nc3ccccc3[nH]2)cc1,-20.8%,1.3%,-11.2%,3.3%,0.9,1.4
Cc1nc(Nc2ccccc2C(F)(F)F)sc1C(=O)N(C)C,-0.7%,4.9%,6.6%,-6.4%,26.1*,44.8*
Cc1ccc(-c2nc(NC(=O)CSc3nnc(C)s3)ns2)cc1,-3.7%,-2.4%,12.4%,-2.5%,22.9*,76.5*
CCC1SC(=NC(=O)c2ccc(Cl)c(Cl)c2)NC1=O (stereo not drawn),-0.4%,2.3%,2.8%,7.4%,20.1*,43.3
O=S(=O)(Cc1ccccc1)Nc1ccc(Br)cn1,5.2%,0.7%,nt,1.3%,-3.2,-3.8
